Assay results taken from the supplement of paper PMC10849652.
Of roughly 8,800 targets only a part is listed; those with a hit were picked by preference. About 0.5% of all pairs of compound and target were hits. A number with no mark means an inactive call.

How the values were obtained:
Assay in all cases: log2 fold change, soluble protein after heating vs DMSO (PISA); higher = thermal stabilisation; K562 lysate, 10 uM; active = over 0.2 and 3.5 SD of the protein, either way, in both replicates (recomputed)
erlotinib = compound: C#Cc1cccc(Nc2ncnc3cc(OCCOC)c(OCCOC)cc23)c1 [erlotinib]
Summary of the method: (§1)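 Log-two fold change in thermal stability relative to solvent controls is reported from duplicates. For each sample, crude K562 extract from dounce-homogenised pellets in PBS pH 7.4 with 1 mM MgCl2, at 1 mg/mL protein, was treated with 10 μM compound for 30 min. Aliquots heated for 3 min across 48°C-58°C were pooled, brought to 0.5% NP-40 at 4°C and cleared at 21,000xg for 90 min. The supernatant was quantified by TMTpro 16plex LC-MS/MS with channel sums equalised.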

[1] = compound: C/C(=N\NC(=O)C1=CC(=CC=C1)S(=O)(=O)N2CCOCC2)/C3=C(C=CC(=C3)Cl)O
Summary of the method: as §1

[2] = compound: C1=CC(=CC=C1C2=NC3=C(N2)C=C(C=C3)C(=O)N)OC4=CC=C(C=C4)Cl
Summary of the method: as §1

[3] = compound: C1=CC2=C(C=CC(=C2)/C=C\3/C(=O)NC(=NCC4=CC=CS4)S3)N=C1
Summary of the method: as §1

[4] = compound: C1=CC2=NC=CN=C2C=C1/C=C/3\C(=O)NC(=O)S3
Summary of the method: as §1

[5] = compound: C1=CC=C(C=C1)C2=NC(=C(N2)C3=CC=NC=C3)C4=CC(=C(C=C4)Cl)O
Summary of the method: as §1

[6] = compound: C1=CC=C2C(=C1)C3=NNC4=CC=CC(=C43)C2=O
Summary of the method: as §1

[7] = compound: C1CCN(C1)C(=O)NC2=CC=CC(=C2)NC3=NC=C(C(=N3)NCCC4=CN=CN4)Br
Summary of the method: as §1

[8] = compound: C1CN(CCC1(CC2=CC=C(C=C2)Cl)N)C3=NC=NC4=C3C=CN4
Summary of the method: as §1

IRAK-1-4 Inhibitor I = compound: C1COCCN1CCN2C3=CC=CC=C3N=C2NC(=O)C4=CC(=CC=C4)[N+](=O)[O-] [IRAK-1-4 Inhibitor I]
Summary of the method: as §1

ibrutinib = compound: C=CC(=O)N1CCC[C@@H](n2nc(-c3ccc(Oc4ccccc4)cc3)c3c(N)ncnc32)C1 [ibrutinib]
Summary of the method: as §1

[9] = compound: CC(=O)c1cnc2ccc(-c3cc(Cl)c(O)c(Cl)c3)nc2c1N[C@H]1CC[C@H](CN(C)C)CC1
Summary of the method: as §1

ralimetinib = compound: CC(C)(C)Cn1c(N)nc2ccc(-c3[nH]c(C(C)(C)C)nc3-c3ccc(F)cc3)nc21 [ralimetinib]
Summary of the method: as §1

[10] = compound: CC(C)(O)CC(=O)NCCn1ccc2ncnc(Nc3ccc(Oc4cccc(C(F)(F)F)c4)c(Cl)c3)c21
Summary of the method: as §1

[11] = compound: CC(C)C1=C2N=C(C=C(N2N=C1)NCC3=CC=CC=C3)NCCCCCCN
Summary of the method: as §1

[12] = compound: CC1=C(C(CC(=O)N1)C2=CC=C(C=C2)C(F)(F)F)C(=O)NC3=C(C=C4C(=C3)C=NN4)F
Summary of the method: as §1

[13] = compound: CC1=C(C2=C(C=C1)C(=O)C3=CC=CC=C3N2CCCN)C
Summary of the method: as §1

[14] = compound: CC1=C(C=C(C=C1)NC(=O)C2=CC(=CC=C2)C(C)(C)C#N)NC3=CC4=C(C=C3)N=CN(C4=O)C
Summary of the method: as §1

[15] = compound: CC1=C(C=C(C=C1)NC(=O)C2=CC(=CC=C2)N(C)C)NC(=O)C3=CC=C(C=C3)O
Summary of the method: as §1

[16] = compound: CC1=CC=C(C=C1)SC2=C3C=C(SC3=CN=C2)C(=O)N
Summary of the method: as §1

UniProt Q9H2H8, sequence (Q9H2H8 whole entry, looked up): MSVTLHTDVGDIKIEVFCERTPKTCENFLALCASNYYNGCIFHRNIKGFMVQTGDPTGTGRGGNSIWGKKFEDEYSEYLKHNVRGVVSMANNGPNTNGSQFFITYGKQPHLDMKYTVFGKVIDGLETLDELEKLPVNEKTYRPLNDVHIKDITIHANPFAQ
UniProt Q9Y244, sequence (Q9Y244 whole entry, looked up): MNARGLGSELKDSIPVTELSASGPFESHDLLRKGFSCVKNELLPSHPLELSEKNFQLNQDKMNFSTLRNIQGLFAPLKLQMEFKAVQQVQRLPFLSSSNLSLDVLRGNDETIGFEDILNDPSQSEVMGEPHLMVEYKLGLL
UniProt Q9H939, sequence (Q9H939 whole entry, looked up): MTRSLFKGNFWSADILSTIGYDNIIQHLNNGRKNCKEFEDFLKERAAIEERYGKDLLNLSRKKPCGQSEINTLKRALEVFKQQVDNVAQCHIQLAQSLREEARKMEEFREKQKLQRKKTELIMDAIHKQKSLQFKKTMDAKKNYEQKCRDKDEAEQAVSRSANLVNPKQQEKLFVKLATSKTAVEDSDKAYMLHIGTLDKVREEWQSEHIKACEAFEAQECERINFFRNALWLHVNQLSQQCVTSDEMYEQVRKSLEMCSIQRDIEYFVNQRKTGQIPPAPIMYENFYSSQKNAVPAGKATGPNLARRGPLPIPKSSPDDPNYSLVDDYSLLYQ
UniProt O14744, sequence (O14744 whole entry, looked up): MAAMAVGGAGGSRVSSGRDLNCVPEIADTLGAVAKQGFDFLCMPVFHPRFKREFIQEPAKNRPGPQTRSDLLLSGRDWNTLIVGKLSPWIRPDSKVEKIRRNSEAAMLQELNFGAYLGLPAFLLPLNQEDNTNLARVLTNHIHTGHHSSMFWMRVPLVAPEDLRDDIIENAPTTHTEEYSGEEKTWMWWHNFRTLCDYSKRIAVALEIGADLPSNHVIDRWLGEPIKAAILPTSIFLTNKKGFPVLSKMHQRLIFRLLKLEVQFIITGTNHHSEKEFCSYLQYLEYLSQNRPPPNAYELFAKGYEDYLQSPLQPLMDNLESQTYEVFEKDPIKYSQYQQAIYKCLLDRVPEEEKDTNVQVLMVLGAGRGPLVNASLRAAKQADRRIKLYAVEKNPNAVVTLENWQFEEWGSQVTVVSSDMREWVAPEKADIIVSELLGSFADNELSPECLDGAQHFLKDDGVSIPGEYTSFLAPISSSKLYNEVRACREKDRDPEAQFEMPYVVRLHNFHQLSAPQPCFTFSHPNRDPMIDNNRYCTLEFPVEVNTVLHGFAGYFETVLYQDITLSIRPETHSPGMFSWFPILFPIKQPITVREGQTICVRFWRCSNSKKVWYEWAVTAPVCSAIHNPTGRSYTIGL
UniProt Q8TCG2, sequence (Q8TCG2 whole entry, looked up): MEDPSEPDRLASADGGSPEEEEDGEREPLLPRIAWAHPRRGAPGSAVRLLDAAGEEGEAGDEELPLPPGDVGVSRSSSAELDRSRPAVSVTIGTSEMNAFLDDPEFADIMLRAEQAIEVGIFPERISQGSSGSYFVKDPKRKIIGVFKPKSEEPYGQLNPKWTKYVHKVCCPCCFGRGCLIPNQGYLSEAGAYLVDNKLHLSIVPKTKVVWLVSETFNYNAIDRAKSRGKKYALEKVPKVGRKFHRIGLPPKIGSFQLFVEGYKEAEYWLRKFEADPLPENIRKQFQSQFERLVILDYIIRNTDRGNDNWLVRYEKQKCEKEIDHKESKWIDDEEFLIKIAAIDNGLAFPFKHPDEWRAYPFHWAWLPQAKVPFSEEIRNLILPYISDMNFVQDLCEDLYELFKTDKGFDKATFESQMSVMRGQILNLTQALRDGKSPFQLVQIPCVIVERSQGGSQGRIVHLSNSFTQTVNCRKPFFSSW
UniProt Q9H0N5, sequence (Q9H0N5 whole entry, looked up): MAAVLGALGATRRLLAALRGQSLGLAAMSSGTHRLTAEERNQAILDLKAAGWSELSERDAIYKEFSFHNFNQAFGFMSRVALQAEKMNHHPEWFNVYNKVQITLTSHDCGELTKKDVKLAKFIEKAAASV
UniProt Q15054, sequence (Q15054 whole entry, looked up): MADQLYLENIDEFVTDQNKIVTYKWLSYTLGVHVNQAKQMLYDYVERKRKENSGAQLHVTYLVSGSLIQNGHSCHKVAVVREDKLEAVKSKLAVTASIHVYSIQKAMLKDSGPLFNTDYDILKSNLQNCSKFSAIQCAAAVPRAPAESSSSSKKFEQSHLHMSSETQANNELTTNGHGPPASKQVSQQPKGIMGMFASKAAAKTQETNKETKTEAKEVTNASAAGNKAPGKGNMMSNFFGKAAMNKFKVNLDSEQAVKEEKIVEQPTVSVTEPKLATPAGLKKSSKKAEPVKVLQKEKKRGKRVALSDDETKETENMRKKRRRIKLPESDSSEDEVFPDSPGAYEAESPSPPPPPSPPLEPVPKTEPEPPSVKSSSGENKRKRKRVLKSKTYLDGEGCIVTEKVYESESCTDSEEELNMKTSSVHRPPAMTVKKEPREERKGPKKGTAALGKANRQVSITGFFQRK
UniProt P46019, sequence (P46019 whole entry, looked up): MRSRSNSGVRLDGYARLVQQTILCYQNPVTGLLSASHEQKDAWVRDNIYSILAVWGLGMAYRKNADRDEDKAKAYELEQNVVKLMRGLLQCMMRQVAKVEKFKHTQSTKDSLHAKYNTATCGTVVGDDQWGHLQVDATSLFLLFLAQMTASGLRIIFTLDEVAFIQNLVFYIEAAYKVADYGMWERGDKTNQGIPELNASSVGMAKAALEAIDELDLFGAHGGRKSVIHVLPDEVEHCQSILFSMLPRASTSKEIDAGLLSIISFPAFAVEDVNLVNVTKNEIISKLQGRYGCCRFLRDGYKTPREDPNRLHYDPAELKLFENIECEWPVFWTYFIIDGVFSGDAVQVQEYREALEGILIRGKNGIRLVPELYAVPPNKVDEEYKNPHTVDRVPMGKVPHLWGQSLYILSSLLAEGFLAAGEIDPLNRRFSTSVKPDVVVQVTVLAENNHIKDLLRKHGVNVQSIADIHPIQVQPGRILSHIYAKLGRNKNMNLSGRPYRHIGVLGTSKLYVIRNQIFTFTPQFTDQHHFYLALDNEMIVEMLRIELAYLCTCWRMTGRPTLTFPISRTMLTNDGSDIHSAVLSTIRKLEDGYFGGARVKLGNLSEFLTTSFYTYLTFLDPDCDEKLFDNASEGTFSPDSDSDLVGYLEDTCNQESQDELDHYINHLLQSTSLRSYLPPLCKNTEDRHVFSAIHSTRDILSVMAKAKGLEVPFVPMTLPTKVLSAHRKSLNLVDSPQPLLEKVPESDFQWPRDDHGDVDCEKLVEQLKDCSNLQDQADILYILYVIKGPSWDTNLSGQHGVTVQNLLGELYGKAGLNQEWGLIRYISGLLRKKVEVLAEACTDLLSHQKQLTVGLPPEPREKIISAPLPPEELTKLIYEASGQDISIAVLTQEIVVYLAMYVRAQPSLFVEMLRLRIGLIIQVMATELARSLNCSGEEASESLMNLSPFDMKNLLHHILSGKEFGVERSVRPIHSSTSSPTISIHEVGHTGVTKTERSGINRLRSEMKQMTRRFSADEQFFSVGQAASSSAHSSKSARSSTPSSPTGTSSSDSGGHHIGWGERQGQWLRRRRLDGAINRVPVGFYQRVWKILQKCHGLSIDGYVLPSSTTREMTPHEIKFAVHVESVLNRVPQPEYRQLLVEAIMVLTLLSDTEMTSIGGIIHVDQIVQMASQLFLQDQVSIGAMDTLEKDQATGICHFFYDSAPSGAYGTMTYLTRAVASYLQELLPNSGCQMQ
UniProt Q96CD2, sequence (Q96CD2 whole entry, looked up): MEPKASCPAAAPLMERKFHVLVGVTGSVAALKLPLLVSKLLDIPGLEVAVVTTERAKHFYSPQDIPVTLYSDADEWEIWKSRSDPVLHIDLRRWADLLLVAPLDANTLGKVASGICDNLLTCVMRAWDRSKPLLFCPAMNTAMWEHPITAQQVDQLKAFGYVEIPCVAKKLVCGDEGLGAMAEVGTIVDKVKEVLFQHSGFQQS
UniProt P78395, sequence (P78395 whole entry, looked up): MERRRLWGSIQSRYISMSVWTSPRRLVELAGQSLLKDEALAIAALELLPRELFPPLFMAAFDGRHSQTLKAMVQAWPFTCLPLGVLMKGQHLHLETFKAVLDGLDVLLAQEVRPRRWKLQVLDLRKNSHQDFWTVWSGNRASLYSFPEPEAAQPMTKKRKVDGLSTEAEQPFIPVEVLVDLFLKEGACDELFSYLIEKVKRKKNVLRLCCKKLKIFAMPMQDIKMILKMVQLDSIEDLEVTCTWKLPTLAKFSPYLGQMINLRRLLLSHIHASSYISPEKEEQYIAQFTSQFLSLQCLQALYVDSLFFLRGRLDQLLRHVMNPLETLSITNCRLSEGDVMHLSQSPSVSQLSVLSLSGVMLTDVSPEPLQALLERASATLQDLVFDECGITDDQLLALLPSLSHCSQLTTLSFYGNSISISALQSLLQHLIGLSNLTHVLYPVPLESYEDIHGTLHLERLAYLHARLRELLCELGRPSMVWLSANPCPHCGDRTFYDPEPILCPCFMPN
UniProt Q96S99, sequence (Q96S99 whole entry, looked up): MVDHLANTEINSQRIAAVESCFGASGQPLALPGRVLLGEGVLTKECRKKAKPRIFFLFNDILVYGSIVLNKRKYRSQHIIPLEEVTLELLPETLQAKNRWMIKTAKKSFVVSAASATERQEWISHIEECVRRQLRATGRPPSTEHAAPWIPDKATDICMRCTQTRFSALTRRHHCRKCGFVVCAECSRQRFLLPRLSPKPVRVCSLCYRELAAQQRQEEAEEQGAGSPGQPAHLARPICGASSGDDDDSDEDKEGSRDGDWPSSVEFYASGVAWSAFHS

Row | Target | log2 fold change (erlotinib) | log2 fold change [1] | log2 fold change [2] | log2 fold change [3] | log2 fold change [4] | log2 fold change [5] | log2 fold change [6] | log2 fold change [7] | log2 fold change [8] | log2 fold change (IRAK-1-4 Inhibitor I) | log2 fold change (ibrutinib) | log2 fold change [9] | log2 fold change (ralimetinib) | log2 fold change [10] | log2 fold change [11] | log2 fold change [12] | log2 fold change [13] | log2 fold change [14] | log2 fold change [15] | log2 fold change [16]
1 | PLEKHF1 (UniProt Q96S99) | 0.027 | 0.032 | -0.067 | 0.006 | 0.05 | 0.017 | -0.019 | -0.032 | 0.029 | -0.024 | -0.004 | 0.015 | 0.053 | -0.042 | 0.002 | -0.069 | -0.025 | -0.002 | -0.017 | 0.015
2 | PTPN23 (UniProt Q9H3S7) | 0.017 | -0.029 | 0.016 | -0.01 | -0.023 | 0.008 | -0.028 | -0.013 | -0.003 | -0.004 | 0.024 | 0.007 | 0.029 | 0.007 | -0.019 | -0.014 | 0.01 | -0.015 | 0.009 | 0.012
3 | PRKACB isoform 2 (UniProt P22694) | -0.033 | -0.03 | -0.03 | 0.04 | -0.028 | -0.019 | 0.129 | 0.352 (active) | 0.354 (active) | 0.009 | -0.006 | 0.693 (active) | 0.033 | -0.03 | -0.013 | 0.025 | -0.014 | -0.037 | 0.014 | -0.024
4 | PICALM (UniProt H0YEH1) | -0.004 | -0.111 | 0.053 | 0.066 | -0.021 | -0.015 | 0.106 | -0.219 | -0.333 | 0.053 | -0.077 | 0.009 | -0.035 | -0.039 | 0.05 | 0.003 | 0.014 | -0.024 | 0.012 | -0.091
5 | PSTPIP2 (UniProt Q9H939) | 0.002 | 0.05 | -0.028 | 0.055 | -0.031 | -0.003 | -0.122 | 0.01 | 0.005 | 0.009 | -0.019 | -0.037 | -0.024 | 0.012 | 0.001 | -0.049 | -0.037 | 0.022 | -0.001 | -0.034
6 | PPCDC (UniProt Q96CD2) | -0.019 | 0.075 | 0.033 | -0.115 | 0.004 | 0.002 | -0.115 | -0.05 | 0.084 | 0.023 | 0.016 | 0.023 | 0.067 | -0.157 | 0.064 | -0.023 | -0.033 | 0.019 | -0.041 | 0.003
7 | PRAME (UniProt P78395) | 0.02 | -0.056 | -0.001 | -0.027 | -0.037 | 0.013 | -0.043 | -0.004 | 0.007 | -0.008 | 0.009 | 0.029 | 0.003 | 0.005 | 0.011 | 0.015 | 0.003 | 0.006 | 0.008 | 0.002
8 | PI4K2B (UniProt Q8TCG2) | 0.023 | 0.035 | -0.041 | -0.089 | -0.002 | -0.047 | 0.009 | -0.07 | 0.136 | 0.026 | -0.028 | 0.04 | 0.103 | 0.069 | -0.063 | -0.075 | -0.005 | -0.082 | 0.001 | 0.005
9 | POLR2F (UniProt P61218) | -0.05 | -0.272 | 0.069 | -0.091 | 0.033 | 0.076 | 0.01 | 0.101 | 0.019 | -0.052 | 0.02 | 0.051 | -0.238 | -0.059 | -0.11 | -0.039 | 0.096 | 0.009 | -0.157 | 0.009
10 | PPIL3 (UniProt Q9H2H8) | 0.022 | 0.071 | 0 | -0.016 | -0.039 | -0.012 | -0.028 | -0.004 | 0.071 | 0.03 | 0.044 | 0.029 | -0.023 | -0.028 | 0.022 | 0.001 | 0.003 | 0.011 | 0.009 | 0.005
11 | POLD3 (UniProt Q15054) | 0.015 | 0.002 | -0.006 | -0.003 | -0.048 | 0.01 | -0.048 | -0.058 | -0.012 | -0.035 | 0.018 | 0.006 | -0.027 | -0.004 | 0.035 | 0.019 | -0.008 | -0.022 | -0.017 | -0.038
12 | POMP (UniProt Q9Y244) | 0.058 | -0.022 | -0.001 | 0.05 | -0.003 | -0.024 | -0.08 | -0.099 | 0.048 | -0.023 | -0.025 | -0.043 | -0.001 | -0.033 | -0.013 | 0.016 | -0.09 | 0.048 | 0.027 | -0.001
13 | PRMT5 (UniProt O14744) | 0.002 | 0 | 0.032 | 0.006 | 0.007 | 0.017 | 0.017 | 0.012 | 0.019 | 0.003 | 0.004 | -0.002 | -0.015 | 0.004 | -0.004 | -0.015 | -0.008 | 0.001 | -0.01 | 0.022
14 | PPP4R2 (UniProt Q9NY27) | 0.004 | -0.007 | 0.025 | 0.063 | -0.029 | -0.02 | 0.013 | 0.004 | 0.004 | 0.012 | -0.012 | -0.007 | -0.015 | -0.058 | 0.003 | 0 | 0 | -0.007 | 0.003 | -0.019
15 | PHKA2 (UniProt P46019) | 0.048 | -0.051 | 0.032 | 0.052 | 0.044 | -0.058 | 0.012 | 0.027 | 0.033 | 0.03 | -0.032 | 0.095 | -0.022 | -0.097 | -0.016 | -0.03 | -0.076 | 0.007 | 0.013 | -0.015
16 | PCBD2 (UniProt Q9H0N5) | -0.012 | -0.033 | 0.044 | -0.022 | 0.079 | 0.005 | -0.014 | -0.018 | -0.015 | -0.01 | 0.035 | 0.02 | 0.051 | -0.08 | 0.033 | 0.025 | 0.022 | 0.027 | -0.007 | -0.03
